PubChem BioAssay (Tox21)
Results filed as inconclusive are left out. A call without a number means that no potency is given here. Calls of active or inactive are those of the source. Unless noted, calls come from the whole dose curve; as a rule, active = well fitted curve in the direction sought with a large enough effect in the repeat runs; inconclusive = weak or mixed curves; inactive = no such curve, though single readings can be large; an effect the other way counts as inactive or inconclusive.

Assays:
[1] = qHTS assay for small molecules that induce genotoxicity in human embryonic kidney cells expressing luciferase-tagged ATAD5 (AID 651632); note: nearly all actives have a fitted effect of over 15% in size; note: potency is the fitted concentration of half-maximal effect
Procedure, shortened: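 A rise in luciferase signal from ATAD5-tagged HEK293T cells marks genetic stress. Cells were exposed to compounds for 16 hr at 37C, 5% CO2, then luciferase was quantified after a 30 min room-temperature incubation with Amplite.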

[2] = qHTS assay for small molecule agonists of the p53 signaling pathway - cell viability (AID 651633; calls by dose curve; note: nearly all actives have a fitted effect of over 30% in size; note: potency is the fitted concentration of half-maximal effect)
Procedure, shortened: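 p53RE-bla cells were treated with compound for 16 hours at 37 C. Cytotoxicity was then measured as CellTiter-Glo luminescence after 30 min at room temperature.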

[3] = qHTS assay for small molecules that induce genotoxicity in human embryonic kidney cells expressing luciferase-tagged ATAD5 - cell viability (AID 651634; calls by dose curve; note: nearly all actives have a fitted effect of over 25% in size; note: potency is the fitted concentration of half-maximal effect)
Procedure, shortened: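 Cytotoxicity counter-readout: after 15.5 hr compound treatment at 37C, live-cell protease activity in ATAD5-luciferase HEK293T cells measured by CellTiter-Fluor fluorescence, 30 min development at 37C.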

[4] = qHTS assay for small molecule disruptors of the mitochondrial membrane potential - cell viability (AID 720634; calls by dose curve; note: nearly all actives have a fitted effect of over 20% in size; note: potency is the fitted concentration of half-maximal effect)
Procedure, shortened: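 Cytotoxicity was quantified from ATP content by CellTiter-Glo luminescence in the same wells as the MMP dye read-out. HepG2 (2,000 cells/well) were plated overnight and exposed to compounds for 1 hr at 37 C.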

[5] = qHTS assay to test for compound auto fluorescence at 590 nm (red) in HepG2 cells (AID 720674)
Procedure, shortened: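 Seeding: 2,000 HepG2 cells/well, MEM/10% FBS, overnight 37 C. Dosing: compound vs DMSO. Incubation: 1 hr, 37 C, 5% CO2. Read: fluorescence 540 ex/590 em, Rose Bengal sodium as red reference.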

[6] = qHTS assay to test for compound auto fluorescence at 535 nm (green) in HepG2 cells (AID 720675)
[7] = qHTS assay to test for compound auto fluorescence at 460 nm (blue) in HEK293 cells (AID 720678)
Procedure, shortened: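 Auto fluorescence in the blue band was quantified as triamterene equivalency. HEK293 cells were seeded at 2,000/well, dosed after a 4-5 hr attachment, and kept overnight at 37C before the 405/460 nm reading.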

[8] = qHTS assay to test for compound auto fluorescence at 590 nm (red) in HEK293 cells (AID 720679)
Procedure, shortened: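 Autofluorescence equivalency to Rose Bengal sodium, 540/590nm, in HEK293 cells exposed overnight to 23 nL compound per well.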

[9] = qHTS assay for small molecule disruptors of the mitochondrial membrane potential (AID 720635); note: potency is the fitted concentration of half-maximal effect
Procedure, shortened: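 HepG2 cells exposed to compound 1 hr at 37C, then Mito-MPS dye 30 min. Ratio read of aggregate (540/590 nm) versus monomer (490/535 nm) fluorescence.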

Row | Structure (SMILES) | Potency [1] | Potency [2] | Potency [3] | Potency [4] | Potency [5] | Potency [6] | Potency [7] | Potency [8] | Potency [9]
1 | CC(C)CCC[C@@H](C)[C@H]1CC(=O)C2=C3CC[C@H]4C[C@@H](O)CC[C@]4(C)[C@H]3CC[C@@]21C | inactive | inactive | inactive | inactive | inactive | inactive | inactive | inactive | 
2 | C=C(NC(=O)C(=C)NC(=O)c1csc(C2=N[C@@H]3c4csc(n4)[C@H]4NC(=O)c5csc(n5)[C@H]([C@](C)(O)[C@@H](C)O)NC(=O)[C@H]5CSC(=N5)C(=CC)NC(=O)C([C@@H](C)O)NC(=O)c5csc(n5)[C@]3(CC2)NC(=O)[C@H](C)NC(=O)C(=C)NC(=O)[C@H](C)NC(=O)C([C@@H](C)CC)NC2C=Cc3c([C@H](C)O)cc(nc3C2O)C(=O)O[C@@H]4C)n1)C(N)=O (stereo partly specified) | 11.4 µM (active) | inactive | inactive | inactive | inactive |  | inactive | inactive | 
3 | COc1cc(Br)c(C[N+]2(CCOCCC3CCC4CC3C4(C)C)CCOCC2)cc1OC (stereo unspecified) | inactive | inactive | inactive | inactive | inactive |  | inactive | inactive | 
4 | CCCc1nc(C(C)(C)O)c(C(=O)OCc2oc(=O)oc2C)n1Cc1ccc(-c2ccccc2-c2nn[nH]n2)cc1 | inactive | inactive | inactive |  | inactive | inactive | inactive | inactive | inactive
5 | CN(C)CCC=C1c2ccccc2C(C)(C)c2ccccc21 | inactive | inactive | inactive | inactive | inactive | inactive | inactive | inactive | 
6 | C=C1CC[C@H](O)CC1=C/C=C1\CCC[C@]2(C)[C@@H]([C@H](C)CC[C@@H](O)C(C)(C)O)CC[C@@H]12 | inactive | 21.1 µM (active) |  | inactive | inactive | inactive | inactive | inactive | 11.9 µM (active)
7 | CCSc1ccc2c(c1)N(CCCN1CCN(C)CC1)c1ccccc1S2 | inactive | inactive | inactive | inactive | inactive | inactive | inactive | inactive | 
8 | CC[C@@H]1/C=C(\C)C[C@H](C)C[C@H](OC)[C@H]2O[C@@](O)(C(=O)C(=O)N3CCCC[C@H]3C(=O)O[C@H](/C(C)=C/[C@@H]3CC[C@@H](Cl)[C@H](OC)C3)[C@H](C)[C@@H](O)CC1=O)[C@H](C)C[C@@H]2OC | inactive | inactive | inactive | inactive | inactive | inactive | inactive | inactive | 
9 | O=C(NOC[C@H](O)CO)c1ccc(F)c(F)c1Nc1ccc(I)cc1F | inactive | inactive | inactive | inactive | inactive | inactive | inactive | inactive | 
10 | Clc1cc(Cl)c(OCC#CI)cc1Cl | inactive | 26.6 µM (active) |  | 9.44 µM (active) | inactive | inactive | inactive | inactive | 4.73 µM (active)
11 | CN1CCC(CN2c3ccccc3Sc3ccccc32)C1 (stereo unspecified) | inactive | inactive | inactive | inactive | inactive | inactive | inactive | inactive | 
12 | CC(C)(CO)[C@@H](O)C(=O)NCCCC(=O)O | inactive | inactive | inactive | inactive | inactive | inactive | inactive | inactive | 
13 | CCCCCCCCCCCCCCCC(=O)OCCC1CCN(CCCN2c3ccccc3Sc3ccc(S(=O)(=O)N(C)C)cc32)CC1 | inactive | inactive | inactive | inactive | inactive | inactive | inactive | inactive | 
14 | CCC(=O)OCC(=O)[C@@]1(OC(=O)CC)[C@@H](C)C[C@H]2[C@@H]3CCC4=CC(=O)C=C[C@]4(C)[C@@]3(Cl)[C@@H](O)C[C@@]21C | inactive | inactive |  | inactive | inactive | inactive | inactive | inactive | 21.1 µM (active)
15 | O=C1/C(=C\c2cccs2)CCC/C1=C\c1cccs1 | 5.96 µM (active) | inactive | inactive |  | inactive | inactive | inactive | inactive | 21.1 µM (active)
16 | CN1CCc2c(c3ccccc3n2Cc2ccccc2)C1 | inactive | inactive | inactive | inactive | inactive | inactive | inactive | inactive | 
17 | CN=C1C=CC(=C(c2ccc(N(C)C)cc2)c2ccc(N(C)C)cc2)C=C1 | inactive | 18.8 µM (active) | 4.73 µM (active) |  | inactive | inactive | inactive | inactive | 0.0441 µM (active)
18 | CC1=C(C(=O)OCCN(Cc2ccccc2)c2ccccc2)C(c2cccc([N+](=O)[O-])c2)C(P2(=O)OCC(C)(C)CO2)=C(C)N1 (stereo unspecified) | inactive | inactive |  | inactive | inactive | inactive | inactive | inactive | 26.6 µM (active)
19 | COc1cc(-c2ccc(-[n+]3nc(-c4ccccc4)nn3-c3ccc([N+](=O)[O-])cc3)c(OC)c2)ccc1-[n+]1nc(-c2ccccc2)nn1-c1ccc([N+](=O)[O-])cc1 | 5.96 µM (active) | 11.9 µM (active) | 29.8 µM (active) | inactive | inactive | inactive | inactive | inactive | 
20 | CO[C@H]1C=CO[C@@]2(C)Oc3c(C)c(O)c4c(O)c(c(/C=N/N5CCN(C6CCCC6)CC5)c(O)c4c3C2=O)NC(=O)/C(C)=C\C=C[C@H](C)[C@H](O)[C@@H](C)[C@@H](O)[C@@H](C)[C@H](OC(C)=O)[C@@H]1C | inactive | 26.6 µM (active) | 21.1 µM (active) |  | inactive | inactive | inactive | inactive | 1.19 µM (active)

Row | Structure (SMILES) | Potency [1] | Potency [2] | Potency [3] | Potency [4] | Potency [5] | Potency [6] | Potency [7] | Potency [8] | Potency [9]
21 | CCCCCCCN(CC)CCCC(O)c1ccc(NS(C)(=O)=O)cc1 (stereo unspecified) | inactive | inactive | inactive |  | inactive | inactive | inactive | inactive | 
22 | NC(=O)C[C@@H](N)C(=O)O | inactive | inactive | inactive | inactive | inactive | inactive | inactive | inactive | 
23 | Cn1c(O)c(N=NC(N)=S)c2ccccc21 | inactive | inactive |  | inactive | inactive | inactive | inactive | inactive | 4.95 µM (active)
24 | C[C@H]1C[C@@H]2[C@H]([C@@H](O)C[C@@]3(C)[C@H]2CC[C@]3(O)C(=O)COC(=O)CCC(=O)O)[C@@]2(C)C=CC(=O)C=C12 | inactive | inactive | inactive | inactive | inactive |  | inactive | inactive | 
25 | CC(C)(C)NCC(O)c1ccc(O)c(CO)n1 (stereo unspecified) | inactive | inactive | inactive | inactive | inactive | inactive | inactive | inactive | 
26 | CCOc1cc(-c2nccc3cc(OC)c(OC)cc23)cc(OCC)c1OCC | inactive | inactive | 26.6 µM (active) |  | inactive | inactive | inactive | inactive | 
27 | CC1=C(/C=C/C(C)=C/C=C/C(C)=C/C=C/C=C(C)/C=C/C=C(C)/C=C/C2=C(C)C(=O)CCC2(C)C)C(C)(C)CCC1=O | inactive | inactive | inactive | inactive | inactive | inactive | inactive | inactive | 
28 | C=CC1=C(C)C2=CC3=NC(=C(CC(=O)[O-])C4=NC(=C(C)C4=C([O-])[O-])C=c4[n-]c(c(C)c4CC)=CC1=N2)C(CCC(=O)[O-])C3C.[Cu+2].[Na+].[Na+].[Na+] (stereo unspecified) | inactive | inactive | 23.7 µM (active) | inactive | inactive | inactive | inactive | inactive | 
29 | CCN1C(=O)NC(c2ccccc2)C1=O (stereo unspecified) | inactive | inactive | inactive | inactive | inactive |  | inactive | inactive | 
30 | CCCCCc1ccc(C)cc1O | inactive | inactive | inactive |  | inactive | inactive | inactive | inactive | 10.6 µM (active)
31 | CN1CCCC(CN2c3ccccc3Sc3ccccc32)C1 (stereo unspecified) | inactive | inactive |  | inactive | inactive | inactive | inactive | inactive | 
32 | CCOC(=O)C1=C(COCCN)NC(C)=C(C(=O)OC)C1c1ccccc1Cl (stereo unspecified) | inactive |  | inactive | inactive | inactive | inactive | inactive | inactive | 
33 | CCC(=O)Oc1ccc2c(c1)CC[C@@H]1[C@@H]2CC[C@]2(C)[C@@H](OC(=O)CC)CC[C@@H]12 | inactive |  | inactive | inactive | inactive | inactive | inactive | inactive | inactive
34 | CCCCCCCCCCCCCCCCOCCOCCOCCOCCOCCOCCOCCOCCOCCOCCOCCOCCOCCOCCOCCOCCOCCOCCOCCOCCO | inactive | 6.68 µM (active) |  |  | inactive | inactive | inactive | inactive | 23.7 µM (active)
35 | CCCCCCCCCCCCCCCCCC[N+](C)(C)CCC[Si](OC)(OC)OC | inactive |  | inactive | inactive | inactive | inactive | inactive | inactive | 
36 | CC(=O)Oc1cc(C)c(OC(C)=O)c2ccccc12 | inactive |  | inactive | inactive | inactive | inactive | inactive | inactive | 
37 | CCC[C@@]1(CCc2ccccc2)CC(O)=C([C@H](CC)c2cccc(NS(=O)(=O)c3ccc(C(F)(F)F)cn3)c2)C(=O)O1 | inactive |  | inactive | inactive | inactive | inactive | inactive | inactive | 23.7 µM (active)
38 | CCOC(=O)[C@H](CS)NCCN[C@@H](CS)C(=O)OCC | inactive |  | inactive | inactive | inactive | inactive | inactive | inactive | inactive
39 | OCC(S)CS (stereo unspecified) | inactive | 26.6 µM (active) |  | inactive | inactive | inactive | inactive | inactive | inactive
